The source made the active and inactive calls.

Experiment [1] deals with Albumin (Bos taurus) (UniProt P02769). Nature of the experiment: bovine serum albumin binders on microarray, profiling panel, artefact control for SMM control protein annotation, biochemical, small-molecule microarray, Alexa647 label, 635/667 nm fluorescence (AID 1118).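 Also: score merges 667 nm emission intensity and signal-to-noise per printed compound spot.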 To be noted: BSA-A647 binding, fluorescence 635 nm, higher = more signal.
Sequence of Albumin (Bos taurus) (P02769 whole entry, looked up): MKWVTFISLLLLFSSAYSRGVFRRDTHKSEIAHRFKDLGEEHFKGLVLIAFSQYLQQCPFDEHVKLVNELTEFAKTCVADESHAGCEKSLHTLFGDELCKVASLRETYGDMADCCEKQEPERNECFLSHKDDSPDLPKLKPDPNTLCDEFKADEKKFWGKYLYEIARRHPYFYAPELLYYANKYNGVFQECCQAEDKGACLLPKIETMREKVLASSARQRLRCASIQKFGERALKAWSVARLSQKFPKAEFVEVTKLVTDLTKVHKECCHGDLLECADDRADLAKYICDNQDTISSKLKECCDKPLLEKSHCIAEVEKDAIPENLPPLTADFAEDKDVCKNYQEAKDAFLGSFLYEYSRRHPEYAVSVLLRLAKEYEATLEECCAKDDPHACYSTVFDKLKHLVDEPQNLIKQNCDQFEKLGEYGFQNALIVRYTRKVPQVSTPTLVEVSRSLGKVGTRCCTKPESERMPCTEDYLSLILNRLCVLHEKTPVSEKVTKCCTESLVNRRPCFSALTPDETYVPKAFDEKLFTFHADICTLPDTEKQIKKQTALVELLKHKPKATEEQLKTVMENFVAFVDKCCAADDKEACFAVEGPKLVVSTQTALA
A short description of experiment [2]: small-molecule microarray binders of probe aXIP, primary screen, biochemical, NeuroSMM set, 635/667 nm fluorescence (AID 1119).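 Also: probe is the protein aXip251-270 applied at 1 µg/mL to compound-printed slides; binding of probe to printed compounds measured as 667 nm fluorescence plus signal to noise.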 To be noted: higher = more signal, called active from +8 up or from −8 down.
The nature of experiment [3]: small-molecule binders of probe aNOTCH3, primary screen, biochemical, small-molecule microarray, 635/667 nm fluorescence (AID 1120).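 Also: probe is a biotin-tagged antibody raised against NOTCH3 rather than NOTCH3 protein; score merges spot fluorescence near 667 nm with spot signal to noise.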 The conditions noted are these: higher = more signal.
The nature of experiment [4]: small-molecule binders of probe aNOTCH2, primary screen, biochemical, small-molecule microarray, 635/667 nm fluorescence (AID 1121).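 Also: score merges feature fluorescence read at 667 nm with its signal to noise.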 To be noted: higher = more signal.
For experiment [5], the target named is Carbonic anhydrase 2 (Homo sapiens) (UniProt P00918). The experiment is described as follows: CAII small-molecule binders, profiling panel, biochemical, small-molecule microarray, Alexa647-labelled CAII (AID 1122). To be noted: CAII-A647 binding fluorescence, higher = more signal.
The nature of experiment [6]: COS7 lysate on small-molecule microarray, probe aHis, 635 nm (AID 1123).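 Also: z-score combines 667nm fluorescence intensity with signal-to-noise per printed compound spot.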 The conditions noted are these: COS7 cell lysate, fluorescence, higher = more signal.
Experiment [7] can be described thus: compound binding in COS7 lysate, probe aLAP1, primary screen, cell lysate, small-molecule microarray (AID 1124).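 Also: lysate comes from COS7 cells expressing LAP1 and is applied at 0.3 µg/mL; score merges spot fluorescence near 667 nm with signal-to-noise over triplicate slides.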 To be noted: probe aLAP1, fluorescence, higher = more signal.
The test system of experiment [8] is Sam68 (KHDRBS1). Nature of the experiment: Sam68 small-molecule binders, primary screen, biochemical, small-molecule microarray, 635 nm fluorescence (AID 1125).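 Also: score merges 667 nm channel intensity with signal to noise over triplicate slides.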 The conditions noted are these: small-molecule microarray binding, higher = more signal.
Experiment [9] concerns Chordin-like protein 2 (CHRDL2). Nature of the experiment: CHRDL2 small-molecule binders, primary screen, biochemical, small-molecule microarray, 635 nm fluorescence (AID 1126).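 Also: printed compound slides probed with Chrdl2 protein at 4 µg/mL for 1 h at 4 C; score merges 667 nm emission intensity with signal to noise over three replicate slides.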 The conditions noted are these: small-molecule microarray binding, fluorescence 635 nm; higher = more signal.
Experiment [10] concerns the target Concanavalin-A (Canavalia ensiformis) (UniProt P02866). The experiment is described as follows: ConA small-molecule binders, primary screen, artefact control for SMM control protein annotation, biochemical, small-molecule microarray, Alexa647 label, 635 nm (AID 1127).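 Also: z combines 667 nm emission intensity with signal-to-noise across three replicate slides.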 To be noted: ConA-A647 binding fluorescence, higher = more signal.
Experiment [11] can be described thus: anti-His antibody binders, primary screen, artefact control for SMM control protein annotation, biochemical, small-molecule microarray, 635 nm fluorescence (AID 1128).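 Also: score merges feature fluorescence with signal-to-noise for each printed compound spot.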 The conditions noted are these: anti-His Alexa647 antibody binding, higher = more signal.
For experiment [12], the system named is Human papillomavirus type 1a E7 protein (residues 1-88). The experiment is described as follows: HPV1a E7 small-molecule binders, primary screen, biochemical, small-molecule microarray, residues 1-88, 635 nm (AID 1129). To be noted: small-molecule microarray binding, fluorescence 635 nm; higher = more signal.
The target in experiment [13] is Focal adhesion kinase 1 (Homo sapiens) (UniProt Q05397). Nature of the experiment: small-molecule microarray binders of FAK, primary screen, biochemical, 635/667 nm fluorescence, BSA, DTT (AID 1130).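 Also: composite of spot emission at 667 nm and signal to noise over triplicate slides.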 To be noted: PTK2 binding, 635 nm fluorescence, higher = more signal.
Sequence of Focal adhesion kinase 1 (Homo sapiens) (Q05397 whole entry, looked up): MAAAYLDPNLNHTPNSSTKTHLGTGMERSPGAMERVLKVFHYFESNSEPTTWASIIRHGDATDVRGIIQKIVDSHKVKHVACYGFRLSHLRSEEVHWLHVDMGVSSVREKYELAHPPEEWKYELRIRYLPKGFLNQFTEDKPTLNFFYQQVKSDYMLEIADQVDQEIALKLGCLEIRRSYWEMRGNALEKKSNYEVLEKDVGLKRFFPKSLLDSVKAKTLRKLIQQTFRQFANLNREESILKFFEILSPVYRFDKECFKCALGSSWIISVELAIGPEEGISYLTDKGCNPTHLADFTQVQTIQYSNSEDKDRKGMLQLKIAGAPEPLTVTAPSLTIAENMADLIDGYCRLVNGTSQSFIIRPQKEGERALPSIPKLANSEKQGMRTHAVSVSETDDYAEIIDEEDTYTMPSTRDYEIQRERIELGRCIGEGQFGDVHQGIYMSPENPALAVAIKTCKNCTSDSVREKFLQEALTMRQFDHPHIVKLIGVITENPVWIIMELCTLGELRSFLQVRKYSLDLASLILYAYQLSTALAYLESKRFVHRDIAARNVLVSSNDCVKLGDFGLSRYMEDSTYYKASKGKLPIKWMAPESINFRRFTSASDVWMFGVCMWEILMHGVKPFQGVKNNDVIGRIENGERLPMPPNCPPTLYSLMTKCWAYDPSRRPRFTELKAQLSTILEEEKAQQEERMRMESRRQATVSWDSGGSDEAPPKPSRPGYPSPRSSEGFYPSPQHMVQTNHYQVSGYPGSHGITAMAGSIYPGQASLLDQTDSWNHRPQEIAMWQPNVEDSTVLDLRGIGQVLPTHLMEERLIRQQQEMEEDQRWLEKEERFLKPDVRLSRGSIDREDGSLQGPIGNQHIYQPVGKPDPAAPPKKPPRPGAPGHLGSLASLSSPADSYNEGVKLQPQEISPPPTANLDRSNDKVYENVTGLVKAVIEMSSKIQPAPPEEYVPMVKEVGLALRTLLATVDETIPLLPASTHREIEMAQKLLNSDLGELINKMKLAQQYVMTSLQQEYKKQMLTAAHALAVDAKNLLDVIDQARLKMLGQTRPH
The subject of experiment [14] is Fibrinogen (Alexa647-labelled). Nature of the experiment: fibrinogen binders on compound microarrays, profiling panel, artefact control for SMM control-protein annotation, biochemical, small-molecule microarray, 635/667 nm fluorescence (AID 1131).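 Also: z-score merges 667 nm fluorescence with per-spot signal-to-noise over triplicate slides.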 To be noted: fibrinogen-A647 binding fluorescence, higher = more signal.
In experiment [15] the target is Follistatin (Homo sapiens) (UniProt P19883). Nature of the experiment: follistatin binders on small-molecule microarrays, primary screen, biochemical, small-molecule microarray, 635/667 nm fluorescence (AID 1132). The conditions noted are these: FST binding, 635 nm fluorescence, higher = more signal.
Sequence of Follistatin (Homo sapiens) (P19883 whole entry, looked up): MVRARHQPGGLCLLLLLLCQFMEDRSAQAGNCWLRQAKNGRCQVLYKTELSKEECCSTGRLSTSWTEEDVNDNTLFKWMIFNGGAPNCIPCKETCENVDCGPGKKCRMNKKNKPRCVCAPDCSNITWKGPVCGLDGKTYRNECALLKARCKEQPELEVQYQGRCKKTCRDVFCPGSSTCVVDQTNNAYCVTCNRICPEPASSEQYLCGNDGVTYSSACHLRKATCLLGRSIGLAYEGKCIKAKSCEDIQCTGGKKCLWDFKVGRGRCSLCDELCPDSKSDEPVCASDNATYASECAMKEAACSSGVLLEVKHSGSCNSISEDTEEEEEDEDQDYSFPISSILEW
Experiment [16] concerns the target Fibroblast growth factor 2 (Homo sapiens) (UniProt P09038). Nature of the experiment: FGF2 binders on small-molecule microarrays, primary screen, biochemical, small-molecule microarray, 635/667 nm fluorescence (AID 1133). To be noted: small-molecule microarray binding, FGF2, fluorescence 635/667; higher = more signal.
A short description of experiment [17]: mitochondrial membrane potential change in A549 cells, profiling panel, cell-based, JC-1 fluorescence, basal, 24 h, 100 nL (AID 1138).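 Also: A549 lung adenocarcinoma cells under basal conditions with no added stimulus; test concentration not given here.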 To be noted: higher = more signal.
The test system of experiment [18] is Lefty1. Nature of the experiment: Lefty1 binders on small-molecule microarrays, primary screen, biochemical, small-molecule microarray, 635/667 nm fluorescence (AID 1139). The conditions noted are these: small-molecule microarray binding, fluorescence 635/667; higher = more signal.
The subject of experiment [19] is wheat germ agglutinin (Triticum aestivum), Alexa647-labelled. Nature of the experiment: wheat germ agglutinin binders on compound microarrays, profiling panel, artefact control for SMM control-protein annotation, biochemical, small-molecule microarray, 635/667 nm fluorescence (AID 1140).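 Also: score merges 667 nm feature emission with signal to noise over triplicate slides.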 To be noted: WGA-A647 binding, 635 nm fluorescence, higher = more signal.
The target of experiment [20] is Luciferin 4-monooxygenase (Photinus pyralis) (UniProt P08659). The experiment is described as follows: firefly luciferase enzyme inhibitors, primary screen, biochemical, luminescence, purified enzyme, 2006 set (AID 1141).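 Also: cell-free assay with purified firefly luciferase at 100 ng per well in PBS; test concentration not given here.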 To be noted: SteadyGlo luminescence, 30 min, higher = more signal, called active from +8 up or from −8 down.
Sequence of Luciferin 4-monooxygenase (Photinus pyralis) (P08659 whole entry, looked up): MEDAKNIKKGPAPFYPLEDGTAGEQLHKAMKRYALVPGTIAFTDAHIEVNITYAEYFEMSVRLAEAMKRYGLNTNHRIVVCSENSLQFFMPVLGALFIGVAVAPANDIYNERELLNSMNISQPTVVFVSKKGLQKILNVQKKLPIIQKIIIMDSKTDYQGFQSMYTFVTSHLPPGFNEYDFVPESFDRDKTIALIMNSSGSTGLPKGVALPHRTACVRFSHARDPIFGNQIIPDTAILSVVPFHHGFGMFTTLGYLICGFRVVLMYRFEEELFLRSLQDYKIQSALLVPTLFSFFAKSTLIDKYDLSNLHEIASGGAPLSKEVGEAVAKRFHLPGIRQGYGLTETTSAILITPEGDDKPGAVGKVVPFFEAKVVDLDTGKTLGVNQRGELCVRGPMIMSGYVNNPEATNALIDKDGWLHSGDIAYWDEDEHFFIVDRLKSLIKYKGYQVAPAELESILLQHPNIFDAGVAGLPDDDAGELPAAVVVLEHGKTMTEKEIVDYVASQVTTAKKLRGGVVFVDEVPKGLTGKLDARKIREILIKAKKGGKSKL

Sequence of Concanavalin-A (Canavalia ensiformis) (P02866 whole entry, looked up): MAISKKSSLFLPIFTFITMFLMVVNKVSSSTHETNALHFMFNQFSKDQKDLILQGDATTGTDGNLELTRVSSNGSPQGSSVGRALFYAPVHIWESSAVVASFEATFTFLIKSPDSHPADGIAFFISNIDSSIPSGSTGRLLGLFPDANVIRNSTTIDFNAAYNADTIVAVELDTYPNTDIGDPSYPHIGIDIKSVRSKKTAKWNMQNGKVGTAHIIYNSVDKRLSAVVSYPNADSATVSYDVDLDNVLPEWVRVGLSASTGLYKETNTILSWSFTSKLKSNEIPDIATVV
Sequence of Fibroblast growth factor 2 (Homo sapiens) (P09038 whole entry, looked up): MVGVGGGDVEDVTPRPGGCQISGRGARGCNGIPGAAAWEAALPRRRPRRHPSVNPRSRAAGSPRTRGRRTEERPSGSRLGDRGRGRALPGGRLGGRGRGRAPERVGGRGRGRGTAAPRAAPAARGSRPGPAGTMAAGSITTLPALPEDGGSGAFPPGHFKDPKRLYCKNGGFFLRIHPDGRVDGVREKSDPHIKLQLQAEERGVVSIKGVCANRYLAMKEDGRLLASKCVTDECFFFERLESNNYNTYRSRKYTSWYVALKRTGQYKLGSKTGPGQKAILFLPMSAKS

Consider `CC(CCN1CCCCc2nc(C)c(C)cc21)=NOC(C)CN1CCCCc2nc(C)c(C)cc21` (stereo not given), for which the composite z-score was 0.845 in experiment [1]; 0.284 in experiment [3]; -0.0131 in experiment [4]; 0.503 in experiment [5]; 1.12 in experiment [6]; 0.858 in experiment [7]. In addition, the composite z-score in experiment [8] amounted to 1.3; in [9], 1.25; in experiment [10] it was 0.898; in experiment [11] it was 2.37; in [12], 1.2; in [13] it was 0.332. Further, the composite z-score was 0.911 in experiment [14]; 1.29 in experiment [15]; 1.3 in experiment [16]; 1.6 in [18]; 1.11 in [19]. The composite Z-score in experiment [2] is 0.833 (inactive). For the same compound, the z-score in [17] is 0.828; in experiment [20] it was -0.483 (inactive).

With `COc1ccc([Si](C)(C)[C@H]2[C@H](CCO)O[C@@]3(C(=O)N(Cc4cccc(NC(=O)[C@H](C)O)c4)c4ccccc43)[C@@H]2C)cc1`, the composite z-score in [1] is 0.564; in experiment [3] it was 0.0306; in [4] it was -0.13; in experiment [5], 0.395; in experiment [6], 1.55; in experiment [7] it was 0.335. The composite z-score in [8] was 1.27; in experiment [9], 0.189; in experiment [10], 1.11; in experiment [11], 1.75; in [12], 1.15; in experiment [13], 0.598. The composite z-score came out at 0.83 in experiment [14]; 1.11 in experiment [15]; 0.684 in experiment [16]; 1.23 in [18]; 0.23 in experiment [19]. Besides, the composite Z-score in experiment [2] was 1.49 (inactive). Further, the z-score in experiment [17] was -0.598; in experiment [20], -0.208 (inactive).

Consider `O[C@@H](Cc1ccccc1)[C@H]1C2C=CCCC(c3ccccc3)=C2CN1Cc1cccc(Cl)c1` (stereo not given in full), for which the composite z-score in experiment [1] is -0.158; in [3], -0.027; in experiment [4], -0.0746; in experiment [5], 0.371; in experiment [6], 0.981; in [7], 0.466. The composite z-score in [8] was 1.31; in experiment [9] it was 0.441; in [10], 0.235; in experiment [11] it was 0.607; in experiment [12] it was 1.14; in experiment [13], -0.0839. The composite z-score in [14] was found to be 0.43; in [15], 0.995; in experiment [16], 0.251; in experiment [18], 0.625; in [19], 0.875. Further, the composite Z-score in experiment [2] was 0.257 (inactive). Also, the results for the z-score in [17] and in experiment [20] were 2.09 and -2.22 (inactive), respectively.

In the case of `CCOC(=O)NN=C1C[C@@H](O)[C@@H](O)[C@@H]2[C@@H]3C(=O)N(C4CCCCC4)C(=O)[C@@H]3CC[C@H]12`, the composite z-score in [1] was 0.801; in experiment [3] it was 0.0242; in experiment [4] it was -0.037; in experiment [5], -0.0418; in [6] it was 0.387; in [7] it was 0.16. Besides, the composite z-score came to 0.458 in experiment [8]; 0.0341 in experiment [9]; 0.357 in [10]; 0.0946 in [11]; 0.832 in experiment [12]; 0.25 in [13]. Besides, the composite z-score in [14] was determined as 0.657; in experiment [15] it was 0.061; in experiment [16] it was 0.0615; in experiment [18] it was 0.78; in [19], 0.395. Also, the composite Z-score in experiment [2] was -0.0662 (inactive). Further, the results for the z-score in [17] and in [20] were -1.13 and 0.63 (inactive), respectively.

As for `CC(C)[C@@H](OCc1ccccc1)[C@H](C)C=NO[C@H](C)c1cn([C@H](CO)Cc2ccccc2)nn1`, the composite z-score in experiment [1] is 0.0792; in experiment [3], -0.0362; in experiment [4], -0.163; in experiment [5], 0.0227; in experiment [6], 0.544; in experiment [7], 0.294. Also, the composite z-score in experiment [8] is 1.01; in experiment [9], 0.779; in [10], 0.392; in experiment [11], 0.424; in experiment [12] it was 0.222; in experiment [13], -0.238. For the same compound, the composite z-score in experiment [14] came out at 0.286; in experiment [15], 0.171; in [16] it was 0.446; in [18], 0.913; in experiment [19] it was 0.106. Further, in experiment [2], the composite Z-score is 0.0599 (inactive). For the same compound, the z-score in experiment [17] was 0.506; in [20], -1.62 (inactive).
